Among the data in PubChem BioAssay (NCI) are growth values, retold here.

The panel holds about 83,000 compounds, 20% with a hit somewhere; the sample as a whole holds those more often.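 Method: cells in 96-well plates; compound added at one concentration; 48 h incubation; percent growth measured; values under 10 scored active.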 Values without a mark were called inactive. Calls of active or inactive are those of the source.

The subject of this assay is COLO 205 colon. The assay is described as follows: NCI-60 one-dose screen, 48 h (100 = growth as untreated, 0 = no growth, -100 = all killed). The settings on record: 10 µM unless noted. The method, then:
Cells are grown in 96 well plates and exposed to the test compound for 48 hours. Compounds are tested at a single concentration, which is 10^-5 M for most compounds. The reported endpoint is percent growth (GI% or GIPRCNT), where numbers from 0 - 100% represent growth inhibition, and numbers from -100% - 0 represent cell death. For example, a value of 40 represents 60% growth inhibition. A value of 0 means no net growth occurred over the course of the experiment. A value of -40 indicates 40% of cells at the beginning of the experiment died by the end of the experiment. A value of -100 means all cells are dead at the end of the experiment.
NCI-60 Human Tumor Cell Lines Screen was performed using the standard one-dose NCI protocol, which is described in more detail at https://dtp.cancer.gov/discovery_development/nci-60/default.htm.
Compounds with GIPRCNT values below 10 were considered active. Activity score was based on GIPRCNT using the following formula: […]
Score is 0 for GIPRCNT values of 100 or above, 50 for GIPRCNT values of 0, and 100 for GIPRCNT values of -100.
For the compound `COc1ccc(N)c(N)c1`, the growth was 105%.

Take `CC(=O)OC[C@H]1OC(Sc2sc(C(=O)c3ccc(C)cc3)c(N)c2-c2nc3ccccc3s2)[C@H](OC(C)=O)[C@@H](OC(C)=O)[C@@H]1OC(C)=O` (stereo not given in full): the growth is 92.2%.

Take `c1ccc(Nc2cc(-c3cccnc3)[nH]n2)cc1`: the growth was 106%.

For the compound `COc1ccc(OC)c(/C=C/C(=O)N/N=C/c2ccc(Cl)cc2)c1`, the growth is -48.9% (active).

In the case of `CN(C)CCS(=O)(=O)Nc1cc(-c2ccc3ncc(C#N)c(Nc4ccc(F)c(Cl)c4)c3c2)cnc1Cl`, the growth was -80.8% (active).

Regarding `O=S(=O)(NCCCNc1cc(-c2c(-c3cccc(O)c3)nc3sccn23)ccn1)c1cccc2ccccc12`, the growth is 35.5%.

Take `COc1cc2cc(Oc3ccc(NC(=O)Nc4cccc(C(F)(F)F)c4)cc3)c(C)nc2cc1OCCN1CCOCC1`: the growth is 35.5%.

Regarding `CCc1ccc(Oc2c(-c3ccc(OCc4ccc(Cl)cc4)cc3O)nn(C)c2C(F)(F)F)cc1`, the growth was -75.2% (active).

As to `C=C1CC[C@@]2(C#N)[C@H]3[C@H](CC[C@@H]2C)[C@@H](C)C[C@@H](CC(C)(C)C#N)[C@H]13`, the growth was 35.5%.

Take `Cc1cc(=O)oc2cc(OC(=O)CN3CCN(C)CC3)ccc12`: the growth is 110%.

`COc1ccc(NC2=C(Br)C(=O)C(C)=C(C)C2=O)cc1`: the growth was 115%.

Consider `CCN(CC)CCNc1nc2ccccc2c2c(=O)c3cc(Cl)ccc3sc12`, for which the growth is 64.2%.

`COc1ccc(-c2nc(NCCO)[nH]c(=O)c2C#N)cc1`: the growth is 101%.

As for `CCN1C(=O)N(CC)C2Nn3c(s/c(=C\c4ccc([N+](=O)[O-])cc4)c3=O)=NC21` (stereo not given), the growth was 35.5%.

Turning to `NCCCNc1nc2ccc(Cl)cc2c2c(=O)c3cc(F)ccc3sc12`, the growth was 31.9%.

Take `COc1cccc(Cc2nn3cc(-c4ccccc4)nc3s2)c1`: the growth is 106%.

For the compound `CC/C=C\C[C@@H](O)C/C=C1/C(=O)C=C[C@H]1C/C=C\CCCC(=O)OC`, the growth was -58% (active).

Consider `Cc1ccc(/C=N\NC(=O)c2[nH]c3ccc(F)cc3c2-c2ccccc2)cc1`, for which the growth was -78.8% (active).

As for `CS(=O)(=O)N(c1cc(-c2ccc3ncnc(Nc4ccc(F)c(Cl)c4)c3c2)cnc1Cl)S(C)(=O)=O`, the growth is 45.1%.

On to `O=c1c2cc(F)ccc2sc2c(N3CCNCC3)nc3ccccc3c12`, for which the growth was -49.6% (active).

As to `O=C1CCC(C(=O)NCCNCCNC(=O)C2CCC(=O)N2)N1` (stereo not given), the growth is 110%.

With `COc1ccc2c(c1)nc(NNC(=O)c1cnccn1)c1cccn12`, the growth was 7.24% (active).

On to `COc1cccc(-c2nc(-c3ccc(NC(=O)c4ccccc4)cc3)[nH]c2-c2ccnc(Br)c2)c1`, for which the growth was 16.7%.

In the case of `CCCCOc1nc2ccc(OC)cc2cc1-c1cc(-c2ccc(Cl)cc2)nc(-c2ccc(Cl)cc2)c1`, the growth is 112%.

For the compound `Cc1c(C(=O)NCCN2CCOCC2)cn2ncnc(Oc3ccc(NC(=O)Nc4ccc(Cl)c(C(F)(F)F)c4)cc3)c12`, the growth is -25.4% (active).

As to `O=C(Nc1ccc(I)cc1F)c1cc(I)ccc1O`, the growth is 91.1%.

`C=C(C)[C@@H]1CC[C@]2(N=C=O)CC[C@]3(C)[C@H](CC[C@@H]4[C@@]5(C)Cc6c([nH]c7ccccc67)C(C)(C)[C@@H]5CC[C@]43C)[C@@H]12`: the growth is 65.6%.

As to `COc1ccc(C2C(N)=NNC2c2cccc(O)c2)cc1` (stereo not given), the growth is 125%.

As to `CCc1ccccc1-n1c(N)c(C#N)c(-c2ccc(Cl)cc2)c(C#N)c1=O`, the growth was 126%.

Take `COc1ccn2c(C(C)=O)cc(C(=O)c3ccc4c(c3)Sc3ccccc3N4)c2c1`: the growth is -41% (active).

Take `CCCCNc1nc(NN2C(=O)c3cccc4cccc(c34)C2=O)nc(-n2cnc3ccccc32)n1`: the growth is 107%.

For `CCOC(=O)c1cn2ncnc(Oc3ccc(NC(=O)NCCN4CCOCC4)c(Cl)c3)c2c1C`, the growth was 100%.

As to `O=C(/C=C/c1sc(Cl)nc1Cl)c1ccc(F)cc1`, the growth is 75.6%.

With `Cc1cccc2c3c(sc12)C(c1ccc(Cl)cc1)C(C#N)=C(/N=C/c1ccc(Cl)cc1)O3` (stereo not given), the growth was 0.544% (active).

`C=C1C(=O)O[C@H]2[C@H]1CC/C(COC(=O)NCCOCCOCC(=O)Nc1ccc(OC)c(C(N)=O)c1O)=C\CC[C@@]1(C)O[C@@H]21`: the growth is 8% (active).

For `O=C(N/N=C/c1ccc(Cl)cc1)c1ccc(C(F)(F)F)nc1Nc1cccc(C(F)(F)F)c1`, the growth is -12.6% (active).

As for `NC1=NC(c2cccc(Br)c2)c2sc3ccc(Cl)cc3c2N1` (stereo not given), the growth was 100%.

In the case of `NS(=O)(=O)c1ccc(-n2nc(C(=O)N/N=C\c3ccc(F)cc3)cc2-c2ccc(Br)cc2)cc1`, the growth is 83.1%.

With `COc1ccc(-c2conc2-c2ccccc2)cc1`, the growth was -7.37% (active).

Turning to `Cc1c(C(=O)N[C@@H](Cc2ccccc2)C(=O)C(=O)NCc2ccc(F)cc2)[nH]c2ccccc2c1=O`, the growth was -42.1% (active).
